# Laboratory results reported in the supplement of paper PMC8728848.
# The entries come from a sample that favours the strongest signals as a whole.
# B1: Mannose Binding Protein (Lactobacillus plantarum) (protein)
# chain: AERSEAALTHVDKDNFLKYFSLNGSATYDAKTGIVTITPNQNNQVGNFSLTSKIDMNKSFTLTGQVNLGSNPNGADGIGFAFHSGNTTDVGNAGGNLGIGGLQDAIGFKLDTWFNSYQAPSSDKNGSEISSTNSNGFGWNGDSANAPYGTFVKTSNQEISTANGSKVQRWWAQDTGESQALSKADIDGNFHDFVVNYDGATRTLTVSYTQASGKVLTWKTTVASSYQAMAMVVSASTGAAKNLQQFKLTSFDFQEAATVNVKYVDTTGHQLAQG
# What was measured:
# Assay in all cases: glycan array binding signal (z-score within array); higher = stronger binding
# Details in all cases: glycan notation: IUPAC condensed, linker removed
# [1] = target: Fuc(a1-2)Gal(b1-3)[Fuc(a1-4)]GlcNAc
# In short: (§1)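 The binding signal is a Z-score computed within each array. Data were drawn from 3228 arrays in the Consortium for Functional Glycomics database, restricted to those with a known protein sequence. Scores were averaged over arrays of the same protein sequence at different concentrations or buffers, and over linkers, and negative values can be taken as non-binding.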
# [2] = target: Fuc(a1-2)Gal(b1-4)GlcNAc
# In short: as §1
# [3] = target: Fuc(a1-2)Gal(b1-4)GlcNAc(b1-2)Man(a1-6)[Gal(b1-4)GlcNAc(b1-2)Man(a1-3)]Man(b1-4)GlcNAc(b1-4)GlcNAc
# In short: as §1
# [4] = target: Fuc(a1-2)Gal(b1-4)GlcNAc(b1-3)Gal(b1-4)GlcNAc
# In short: as §1
# [5] = target: Fuc(a1-2)[Gal(a1-3)]Gal(b1-3)GlcNAc
# In short: as §1
# [6] = target: Fuc(a1-3)GlcNAc
# In short: as §1
# [7] = target: Fuc(a1-3)[Gal(b1-4)]GlcNAc(b1-4)Gal(b1-4)[Fuc(a1-3)]GlcNAc(b1-4)Gal(b1-4)[Fuc(a1-3)]GlcNAc
# In short: as §1
# [8] = target: Gal(a1-3)Gal(b1-4)Glc
# In short: as §1
# [9] = target: Gal(a1-3)[Gal(a1-4)]Gal(b1-4)GlcNAc
# In short: as §1
# [10] = target: Gal(b1-4)Glc
# In short: as §1
# [11] = target: Gal(b1-4)GlcNAc(b1-6)Gal(b1-4)GlcNAc
# In short: as §1
# [12] = target: Gal6S(b1-4)Glc
# In short: as §1
# [13] = target: GalNAc(b1-3)Gal(a1-4)Gal(b1-4)GlcNAc
# In short: as §1
# [14] = target: GalNAc(b1-3)GalNAc
# In short: as §1
# [15] = target: GlcNAc(a1-6)Gal(b1-4)GlcNAc
# In short: as §1
# [16] = target: Man(a1-2)Man(a1-3)Man
# In short: as §1
# [17] = target: Man(a1-2)Man(a1-3)[Man(a1-6)]Man(a1-6)[Man(a1-2)Man(a1-3)]Man(b1-4)GlcNAc(b1-4)GlcNAc
# In short: as §1
# [18] = target: Man(a1-3)[Man(a1-6)]Man(a1-6)[Man(a1-3)]Man
# In short: as §1
# [19] = target: Neu5Ac(a2-3)Gal(b1-3)GlcNAc(b1-3)Gal(b1-3)GlcNAc
# In short: as §1
# [20] = target: Neu5Ac(a2-3)Gal(b1-3)GlcNAc6S
# In short: as §1
# [21] = target: Neu5Ac(a2-6)Gal(b1-4)GlcNAc(b1-2)Man(a1-3)[GlcNAc(b1-2)Man(a1-6)]Man(b1-4)GlcNAc(b1-4)GlcNAc
# In short: as §1
# [22] = target: Neu5Ac(a2-6)Gal(b1-4)GlcNAc(b1-2)Man(a1-3)[Neu5Ac(a2-6)Gal(b1-4)GlcNAc(b1-2)Man(a1-6)]Man(b1-4)GlcNAc(b1-4)GlcNAc
# In short: as §1
# [23] = target: Neu5Gc(a2-3)Gal(b1-3)GlcNAc
# In short: as §1
# [24] = target: Neu5Gc(b2-6)Gal(b1-4)GlcNAc
# In short: as §1
binder,measurement,setting,value
B1,glycan array binding signal (z-score),[1],-0.167
same,glycan array binding signal (z-score),[2],-0.102
same,glycan array binding signal (z-score),[3],-0.749
same,glycan array binding signal (z-score),[4],-0.358
same,glycan array binding signal (z-score),[5],-0.696
same,glycan array binding signal (z-score),[6],-0.141
same,glycan array binding signal (z-score),[7],-0.071
same,glycan array binding signal (z-score),[8],13.6
same,glycan array binding signal (z-score),[9],-0.551
same,glycan array binding signal (z-score),[10],-0.319
same,glycan array binding signal (z-score),[11],-0.654
same,glycan array binding signal (z-score),[12],0.521
same,glycan array binding signal (z-score),[13],4.17
same,glycan array binding signal (z-score),[14],2.15
same,glycan array binding signal (z-score),[15],-0.056
same,glycan array binding signal (z-score),[16],3.36
same,glycan array binding signal (z-score),[17],0.227
same,glycan array binding signal (z-score),[18],1.77
same,glycan array binding signal (z-score),[19],-0.526
same,glycan array binding signal (z-score),[20],-0.327
same,glycan array binding signal (z-score),[21],-0.444
same,glycan array binding signal (z-score),[22],-0.324
same,glycan array binding signal (z-score),[23],-0.785
same,glycan array binding signal (z-score),[24],1.04
